Assay results taken from the supplement of paper PMC4022240.
± gives the standard deviation.

How the values were obtained:
Test in all cases: peptide microarray binding signal (635 nm), min-max normalized on array (fraction of array maximum); higher = stronger binding
Details in all cases: peptide region: H3 11-23
[1] = molecular target: T1, HaloTag-ATRX ADD domain (163-292)
T1 chain: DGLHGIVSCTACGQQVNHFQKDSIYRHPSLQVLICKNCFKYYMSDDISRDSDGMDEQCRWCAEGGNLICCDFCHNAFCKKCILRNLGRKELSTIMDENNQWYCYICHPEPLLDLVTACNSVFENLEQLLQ
Method in brief: (§1)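 Triplicate spots of histone 13-mer peptide–cellulose conjugates with a Cy3 tracer were printed on nitrocellulose and probed for 1 h at 4°C with biotin-labelled HaloTag reader fusions (10 nM to 1 μM) plus streptavidin-Alexa Fluor 647 or rabbit histone antibodies (1:10,000 to 1:2,000) plus anti-rabbit Alexa 647. An Axon GenePix 4000B read the 635 nm channel. Binding signal is the spot-triplicate mean intensity after min-max scaling within each library.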

[2] = molecular target: HaloTag-ING2 PHD (mouse Ing2 200-280)
Method in brief: as §1

[3] = molecular target: anti-H3K4me3 antibody ab8580
Method in brief: as §1

[4] = molecular target: anti-H3K9me3 antibody ab8898
Method in brief: as §1

[5] = peptide modifications: H3R17me1 H3K18me2, binder concentration: 1:2,000 dilution
[6] = peptide modifications: H3R17me1 H3K18me2, binder concentration: 1:10,000 dilution
[7] = peptide modifications: H3K14me3 H3R17me2s, binder concentration: 1:2,000 dilution
[8] = peptide modifications: H3K14me3 H3R17me2s, binder concentration: 1:10,000 dilution
[9] = peptide modifications: H3R17me1 H3K18me1, binder concentration: 1:2,000 dilution
[10] = peptide modifications: H3R17me1 H3K18me1, binder concentration: 1:10,000 dilution
[11] = peptide modifications: H3R17me1 H3K18ac, binder concentration: 1:2,000 dilution
[12] = peptide modifications: H3R17me1 H3K18ac, binder concentration: 1:10,000 dilution
[13] = peptide modifications: H3R17cit H3K18me2, binder concentration: 1:2,000 dilution
[14] = peptide modifications: H3R17cit H3K18me2, binder concentration: 1:10,000 dilution
[15] = peptide modifications: H3R17cit H3K18me3, binder concentration: 1:2,000 dilution
[16] = peptide modifications: H3R17cit H3K18me3, binder concentration: 1:10,000 dilution
[17] = peptide modifications: H3K18me2, binder concentration: 1:2,000 dilution
[18] = peptide modifications: H3K18me2, binder concentration: 1:10,000 dilution
[19] = peptide modifications: H3R17me1, binder concentration: 1:2,000 dilution
[20] = peptide modifications: H3R17me1, binder concentration: 1:10,000 dilution
[21] = peptide modifications: H3K14me3 H3R17me1, binder concentration: 1:2,000 dilution
[22] = peptide modifications: H3K14me3 H3R17me1, binder concentration: 1:10,000 dilution
[23] = peptide modifications: H3K14me3 H3R17me2a, binder concentration: 1:2,000 dilution
[24] = peptide modifications: H3K14me3 H3R17me2a, binder concentration: 1:10,000 dilution

B1: H3 11-23 T G G K A P Rme Kme2 Q L A T K (peptide)
chain: TGGKAPRKQLATK
In the case of B1, the “peptide microarray binding signal” value ([1]; peptide modifications: H3R17me1 H3K18me2, binder concentration: 50 nM) is reported as 0.00837 ± 0.00068, the “peptide microarray binding signal” value ([1]; peptide modifications: H3R17me1 H3K18me2, binder concentration: 500 nM) is reported as 0.0122 ± 0.0013 and the “peptide microarray binding signal” value ([2]; peptide modifications: H3R17me1 H3K18me2, binder concentration: 10 nM) is reported as 0.0167 ± 0.002. For the same binder, the “peptide microarray binding signal” value ([2]; peptide modifications: H3R17me1 H3K18me2, binder concentration: 100 nM) was 0.0345 ± 0.0088, the “peptide microarray binding signal” value [3, 5] was 0.0126 ± 0.0083 and the “peptide microarray binding signal” value [3, 6] was 0.0135 ± 0.01. The “peptide microarray binding signal” value [4, 5] was 0.00181 ± 0.00018 and the “peptide microarray binding signal” value [4, 6] was 0.001557 ± 1.5e-05.

B2: H3 11-23 T G G Kme3 A P Rme2s K Q L A T K (peptide)
chain: TGGKAPRKQLATK
For B2, the “peptide microarray binding signal” value ([1]; peptide modifications: H3K14me3 H3R17me2s, binder concentration: 50 nM) was 0.0074 ± 0.0004, the “peptide microarray binding signal” value ([1]; peptide modifications: H3K14me3 H3R17me2s, binder concentration: 500 nM) was 0.0114 ± 0.00062 and the “peptide microarray binding signal” value ([2]; peptide modifications: H3K14me3 H3R17me2s, binder concentration: 10 nM) was 0.0227 ± 0.00044. The “peptide microarray binding signal” value ([2]; peptide modifications: H3K14me3 H3R17me2s, binder concentration: 100 nM) was 0.0342 ± 0.0024, the “peptide microarray binding signal” value [3, 7] was 0.0208 ± 0.0037 and the “peptide microarray binding signal” value [3, 8] was 0.0151 ± 0.00082. The “peptide microarray binding signal” value [4, 7] was 0.021 ± 0.0014 and the “peptide microarray binding signal” value [4, 8] was 0.0116 ± 0.00028.

B3: H3 11-23 T G G K A P Rme Kme Q L A T K (peptide)
chain: TGGKAPRKQLATK
B3 was tested, and the “peptide microarray binding signal” value ([1]; peptide modifications: H3R17me1 H3K18me1, binder concentration: 50 nM) was 0.009 ± 0.00036, the “peptide microarray binding signal” value ([1]; peptide modifications: H3R17me1 H3K18me1, binder concentration: 500 nM) was 0.018 ± 0.0028 and the “peptide microarray binding signal” value ([2]; peptide modifications: H3R17me1 H3K18me1, binder concentration: 10 nM) was 0.0114 ± 0.001. For the same binder, the “peptide microarray binding signal” value ([2]; peptide modifications: H3R17me1 H3K18me1, binder concentration: 100 nM) was 0.0208 ± 0.0062, the “peptide microarray binding signal” value [3, 9] was 0.00808 ± 0.0017 and the “peptide microarray binding signal” value [3, 10] was 0.00622 ± 0.0014. For the same binder, the “peptide microarray binding signal” value [4, 9] was 0.0021 ± 0.00037 and the “peptide microarray binding signal” value [4, 10] was 0.00161 ± 4.1e-05.

B4: H3 11-23 T G G K A P Rme Kac Q L A T K (peptide)
chain: TGGKAPRKQLATK
B4 was tested, and the “peptide microarray binding signal” value ([1]; peptide modifications: H3R17me1 H3K18ac, binder concentration: 50 nM) was 0.00715 ± 0.00026, the “peptide microarray binding signal” value ([1]; peptide modifications: H3R17me1 H3K18ac, binder concentration: 500 nM) was 0.0141 ± 0.00063 and the “peptide microarray binding signal” value ([2]; peptide modifications: H3R17me1 H3K18ac, binder concentration: 10 nM) was 0.00931 ± 0.0014. The “peptide microarray binding signal” value ([2]; peptide modifications: H3R17me1 H3K18ac, binder concentration: 100 nM) was 0.0197 ± 0.0049, the “peptide microarray binding signal” value [3, 11] was 0.00513 ± 0.00068 and the “peptide microarray binding signal” value [3, 12] was 0.0149 ± 0.004. For the same binder, the “peptide microarray binding signal” value [4, 11] was 0.001208 ± 9.1e-06 and the “peptide microarray binding signal” value [4, 12] was 0.00121 ± 3.2e-05.

B5: H3 11-23 T G G K A P Rcit Kme2 Q L A T K (peptide)
chain: TGGKAPRKQLATK
With B5 the “peptide microarray binding signal” value ([1]; peptide modifications: H3R17cit H3K18me2, binder concentration: 50 nM) was 0.00542 ± 6.7e-05, the “peptide microarray binding signal” value ([1]; peptide modifications: H3R17cit H3K18me2, binder concentration: 500 nM) was 0.0117 ± 0.00022 and the “peptide microarray binding signal” value ([2]; peptide modifications: H3R17cit H3K18me2, binder concentration: 10 nM) was 0.00806 ± 0.00083. For the same binder, the “peptide microarray binding signal” value ([2]; peptide modifications: H3R17cit H3K18me2, binder concentration: 100 nM) was 0.0217 ± 0.0032, the “peptide microarray binding signal” value [3, 13] was 0.0091 ± 0.0018 and the “peptide microarray binding signal” value [3, 14] was 0.00548 ± 0.00043. The “peptide microarray binding signal” value [4, 13] was 0.000921 ± 7.2e-05 and the “peptide microarray binding signal” value [4, 14] was 0.000865 ± 2.4e-05.

B6: H3 11-23 T G G K A P Rcit Kme3 Q L A T K (peptide)
chain: TGGKAPRKQLATK
For B6, the “peptide microarray binding signal” value ([1]; peptide modifications: H3R17cit H3K18me3, binder concentration: 50 nM) was 0.00592 ± 0.00019, the “peptide microarray binding signal” value ([1]; peptide modifications: H3R17cit H3K18me3, binder concentration: 500 nM) was 0.012 ± 0.00018 and the “peptide microarray binding signal” value ([2]; peptide modifications: H3R17cit H3K18me3, binder concentration: 10 nM) was 0.0112 ± 0.0014. For the same binder, the “peptide microarray binding signal” value ([2]; peptide modifications: H3R17cit H3K18me3, binder concentration: 100 nM) was 0.0317 ± 0.0063, the “peptide microarray binding signal” value [3, 15] was 0.728 ± 0.052 and the “peptide microarray binding signal” value [3, 16] was 0.45 ± 0.036. The “peptide microarray binding signal” value [4, 15] was 0.0249 ± 0.0032 and the “peptide microarray binding signal” value [4, 16] was 0.0125 ± 0.0016.

B7: H3 11-23 T G G K A P R Kme2 Q L A T K (peptide)
chain: TGGKAPRKQLATK
For B7, the “peptide microarray binding signal” value ([1]; peptide modifications: H3K18me2, binder concentration: 50 nM) was 0.00558 ± 0.00014, the “peptide microarray binding signal” value ([1]; peptide modifications: H3K18me2, binder concentration: 500 nM) was 0.0142 ± 0.0013 and the “peptide microarray binding signal” value ([2]; peptide modifications: H3K18me2, binder concentration: 10 nM) was 0.004595 ± 2.3e-05. For the same binder, the “peptide microarray binding signal” value ([2]; peptide modifications: H3K18me2, binder concentration: 100 nM) was 0.0225 ± 0.0074, the “peptide microarray binding signal” value [3, 17] was 0.00421 ± 0.00019 and the “peptide microarray binding signal” value [3, 18] was 0.001541 ± 1.5e-05. The “peptide microarray binding signal” value [4, 17] was 0.00397 ± 0.00076 and the “peptide microarray binding signal” value [4, 18] was 0.00231 ± 4.2e-05.

B8: H3 11-23 T G G K A P Rme K Q L A T K (peptide)
chain: TGGKAPRKQLATK
In the case of B8, the “peptide microarray binding signal” value ([1]; peptide modifications: H3R17me1, binder concentration: 50 nM) is reported as 0.0101 ± 0.00079, the “peptide microarray binding signal” value ([1]; peptide modifications: H3R17me1, binder concentration: 500 nM) is reported as 0.0274 ± 0.0035 and the “peptide microarray binding signal” value ([2]; peptide modifications: H3R17me1, binder concentration: 10 nM) is reported as 0.00877 ± 0.0015. For the same binder, the “peptide microarray binding signal” value ([2]; peptide modifications: H3R17me1, binder concentration: 100 nM) was 0.0348 ± 0.0049, the “peptide microarray binding signal” value [3, 19] was 0.00176 ± 7.5e-05 and the “peptide microarray binding signal” value [3, 20] was 0.00103 ± 2.1e-05. The “peptide microarray binding signal” value [4, 19] was 0.00326 ± 7.1e-05 and the “peptide microarray binding signal” value [4, 20] was 0.00265 ± 0.00014.

B9: H3 11-23 T G G Kme3 A P Rme K Q L A T K (peptide)
chain: TGGKAPRKQLATK
B9 was tested, and the “peptide microarray binding signal” value ([1]; peptide modifications: H3K14me3 H3R17me1, binder concentration: 50 nM) was 0.0176 ± 0.0022, the “peptide microarray binding signal” value ([1]; peptide modifications: H3K14me3 H3R17me1, binder concentration: 500 nM) was 0.0147 ± 0.00081 and the “peptide microarray binding signal” value ([2]; peptide modifications: H3K14me3 H3R17me1, binder concentration: 10 nM) was 0.00609 ± 0.00015. For the same binder, the “peptide microarray binding signal” value ([2]; peptide modifications: H3K14me3 H3R17me1, binder concentration: 100 nM) was 0.00772 ± 0.00033, the “peptide microarray binding signal” value [3, 21] was 0.00823 ± 0.00055 and the “peptide microarray binding signal” value [3, 22] was 0.00502 ± 0.00025. For the same binder, the “peptide microarray binding signal” value [4, 21] was 0.0269 ± 0.0047 and the “peptide microarray binding signal” value [4, 22] was 0.0115 ± 0.00069.

B10: H3 11-23 T G G Kme3 A P Rme2a K Q L A T K (peptide)
chain: TGGKAPRKQLATK
In the case of B10, the “peptide microarray binding signal” value ([1]; peptide modifications: H3K14me3 H3R17me2a, binder concentration: 50 nM) is reported as 0.0192 ± 0.0025, the “peptide microarray binding signal” value ([1]; peptide modifications: H3K14me3 H3R17me2a, binder concentration: 500 nM) is reported as 0.027 ± 0.0031 and the “peptide microarray binding signal” value ([2]; peptide modifications: H3K14me3 H3R17me2a, binder concentration: 10 nM) is reported as 0.0158 ± 0.0011. The “peptide microarray binding signal” value ([2]; peptide modifications: H3K14me3 H3R17me2a, binder concentration: 100 nM) was 0.0298 ± 0.0018, the “peptide microarray binding signal” value [3, 23] was 0.0582 ± 0.0093 and the “peptide microarray binding signal” value [3, 24] was 0.0419 ± 0.0073. The “peptide microarray binding signal” value [4, 23] was 0.133 ± 0.0046 and the “peptide microarray binding signal” value [4, 24] was 0.0547 ± 0.0033.
